In the library only some 2.5% were active in any assay of this set; here they are far more common.
D2 ag-1: human D2 receptor agonism in beta-arrestin assay; activation, % (concentration not given with the values); P14416; 360,000 compounds, 0.084% hits; DiscoveRx PathHunter D2 beta-arrestin, luminescence, 90 min; 100% = 57 uM dopamine signal; in the data active = activation above about 40%; inconclusive = between about 15% and that limit
Target sequence (P14416 whole entry, looked up): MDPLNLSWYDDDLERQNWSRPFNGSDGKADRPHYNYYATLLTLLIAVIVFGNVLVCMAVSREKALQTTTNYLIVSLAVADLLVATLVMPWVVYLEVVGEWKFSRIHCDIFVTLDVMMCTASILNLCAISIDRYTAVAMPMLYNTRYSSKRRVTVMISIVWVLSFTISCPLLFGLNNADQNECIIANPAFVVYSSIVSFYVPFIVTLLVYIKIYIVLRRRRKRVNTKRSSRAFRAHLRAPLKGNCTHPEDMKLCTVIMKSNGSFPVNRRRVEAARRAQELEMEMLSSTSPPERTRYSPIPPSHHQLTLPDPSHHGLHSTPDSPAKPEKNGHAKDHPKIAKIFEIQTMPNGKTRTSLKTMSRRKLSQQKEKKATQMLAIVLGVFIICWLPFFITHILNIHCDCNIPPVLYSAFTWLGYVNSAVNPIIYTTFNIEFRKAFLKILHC
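DiscoveRx PathHunter D2 beta-arrestin cells (2,100/well) attached overnight, then compound-stimulated 90 min at 37 C in HBSS/10 mM HEPES/0.1% Tween-20 buffer; beta-galactosidase complementation read by luminescence after 1 h at ambient temperature. Dopamine 57 uM final (EC100) as control.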
D2 ag-2: agonists of human D2 dopamine receptor. P14416. HEK293 T-REx D2 cells, calcium flux agonist mode. activation, % at 2 µM. 340,000 compounds, 0.53% hits;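 active = activation over 3 SD above normal in the single-dose calcium agonist read, cut at about 30% in these data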
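Tetracycline-induced HEK293 T-REx cells with force-coupled D2 receptor, plated overnight at 30 C, loaded with no-wash calcium dye. After a 10 s baseline, compound was pin-added and calcium flux read kinetically for 180 s; calcium rises flagged agonists.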
D2 antagonist: antagonizes the human D2 dopamine receptor. P14416. 340,000 compounds, 2% hits. HEK293 TREx D2 cells, calcium flux, dopamine EC80. inhibition, % at 10 µM. AID 485344; in the data active = inhibition above about 30%; inactive = below that, where a call was filed
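Measurement of antagonist activity uses fluorescent calcium dye in inducible HEK293 T-REx D2 cells: 10 s baseline, compound addition with 180 s read, EC80 dopamine addition with a further 180 s read.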
Apoferritin bind: candidate novel general anesthetic via apoferritin binding; P02791; apoferritin/1-aminoanthracene competitive binding, fluorescence; Potency, µM (top dose mostly 77.5 µM), most hits filed as inhibitors; 350,000 compounds, 0.074% hits; active = well fitted inhibition curve with a large enough effect; inconclusive = small, poorly fitted or top-dose-only effect; inactive = no such curve, though single readings can be large or run the other way; also: nearly all actives have a fitted effect of over 20% in size
Target sequence (P02791 2-175 limits assumed): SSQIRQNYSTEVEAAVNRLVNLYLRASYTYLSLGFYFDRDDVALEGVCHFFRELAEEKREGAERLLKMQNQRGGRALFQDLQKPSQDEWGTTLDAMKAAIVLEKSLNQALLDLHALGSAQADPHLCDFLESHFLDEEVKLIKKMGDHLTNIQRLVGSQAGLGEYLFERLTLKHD
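10 uM apoferritin + 50% sat. 1-AMA, PBS; cpd 10 min RT; Ex380/Em535 endpoint; normalized to free probe vs complex; 4-param Hill fit; propofol titration as pos. ctrl.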
D2 PAM-1: D2 dopamine receptor (human) potentiation. P14416. HEK293 T-REx D2, calcium flux, EC20 dopamine potentiation. potentiation, % at 10 µM. 340,000 compounds, 0.34% hits;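 active = potentiation over 3 SD above the plate norm, cut at about 30% in these data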
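Tetracycline-induced HEK293 T-REx cells force-coupled to calcium signalling expressed D2; compounds were pin-added after a 10 s baseline, read kinetically 180 s, then an EC20 dopamine challenge followed with a further 180 s calcium read.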
D2 PAM-2: human D2 receptor positive allosteric modulation; P14416; DiscoveRx D2 beta-arrestin cells, luminescence, 90 min; 100% = 57 uM dopamine signal; potentiation, % (test concentration not listed); 360,000 compounds, 0.23% hits; AID 624464; in the data active = potentiation above about 50%; inconclusive = mostly about 30% to 49%
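D2 cells co-treated with compound plus 50 nM dopamine (EC20) for 90 min at 37 deg C to detect potentiation. Beta-arrestin recruitment was read as enzyme-fragment luminescence after 1 h at ambient temperature. Full response was set by 57 uM dopamine.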
Each line names hits and unclear results; the compound was inactive in the other large screens.

O=C(O)c1cc(S(=O)(=O)O)ccc1O	D2 antagonist 42 (no result: Apoferritin bind)
C/C(=C\C(=O)c1ccccc1)Nc1ccc(Cl)c(Br)c1	none (no result: D2 ag-2, D2 antagonist, Apoferritin bind, D2 PAM-1)
Cc1cc(C)c(S(=O)(=O)N2CCN(Cc3nc4ccc(C)cc4o3)CC2)c(C)c1	none (no result: D2 ag-1, D2 antagonist, D2 PAM-2)
COc1ccc(COc2ccc(S(=O)(=O)N3CCCC3)cc2C(N)=O)cc1F	D2 PAM-1 30.4
CC(C)c1ccc(OCC(O)CN2CCN(c3ccc(F)cc3)CC2)cc1 (configuration not stated)	none (no result: D2 ag-1, D2 antagonist, D2 PAM-2)
O=C1N/C(=N\S(=O)(=O)Cc2ccccc2)S/C1=C/c1cc([N+](=O)[O-])ccc1O	D2 ag-2 59, D2 antagonist 31
O=C1C(=NO)CCc2ccccc21	D2 ag-1 inconclusive, D2 PAM-2 79.9 (no result: D2 ag-2, D2 antagonist, Apoferritin bind, D2 PAM-1)
COc1c(F)c(F)c(C(=O)O)c(Nc2ccc(C)cc2)c1F	none
CC(Sc1ccccn1)C(=O)Nc1ccc2c(c1)OCO2 (configuration not stated)	none (no result: Apoferritin bind)
Cc1ccccc1C(=O)N1CCCC(N2CCN(Cc3ccc4c(c3)OCO4)CC2)C1 (configuration not stated)	none
Cc1ccc(/C=N/NC(=O)Cn2nnc(N)n2)cc1	D2 antagonist 41
COC(=O)c1cc(C(=O)OCC(=O)NNC(=O)c2cccs2)cc([N+](=O)[O-])c1	D2 PAM-2 71 (no result: Apoferritin bind)
COc1ccc(-c2cc(C(=O)N3CCOCC3)no2)cc1	D2 antagonist 34.6
O=C1CSC(=S)N1/N=C/c1cc(Br)c(O)c(Br)c1	D2 ag-2 85
COc1ccc(COc2ccccc2C(=O)NCc2ccccc2)cc1F	D2 antagonist 41.5
O=C(COC(=O)/C=C/c1cccc(F)c1)NNC(=O)c1ccccc1	D2 antagonist 45
COc1ccc(CC(=O)O/N=C(\N)Cc2ccc([N+](=O)[O-])cc2)cc1	none
CC1CCCN(c2cc(N(C)CCO)c([N+](=O)[O-])c3nonc23)C1 (configuration not stated)	D2 PAM-1 40
CSc1nnc2c3c4c(sc3nc(-n3nc(C)cc3C)n12)COC(C)(C)C4	D2 antagonist 48.4
CCOC(=O)c1csc(NC(=O)CSc2nnc(C3CC3)n2C)n1	none
COc1ccc(N(C)S(=O)(=O)c2ccc3c(c2)NC(=O)CC(=O)N3)c(OC)c1	none
COc1ccccc1-c1cc(C(=O)N/N=C/c2cccs2)c2ccccc2n1	D2 antagonist 72.4
COc1cccc(OCC(O)CN2CCOCC2)c1 (configuration not stated)	none
O=C(Nc1cccc(S(=O)(=O)N2CCOCC2)c1)C(c1ccccc1)N1CCCCC1 (configuration not stated)	none (no result: D2 ag-2, D2 antagonist, D2 PAM-1)
Cc1ccccc1-c1csc(C(O)c2ccccc2)n1 (configuration not stated)	none (no result: D2 ag-2, D2 antagonist, Apoferritin bind, D2 PAM-1)
COc1ccc(C(=O)C[n+]2cccc(C)c2C)cc1[N+](=O)[O-]	D2 antagonist 58.6
Cc1ccc(/C=[N+](\[O-])c2ccc(N(C)C)cc2)c2nsnc12	D2 antagonist 48
Cc1[nH]c2ccccc2c1/C=N/NC(=O)c1cccc(F)c1	none
O=C1CCCc2sc3c(c2N1)CCCCC3	none
C(=Nc1ccc(Nc2ccccc2)cc1)c1ccc2ccccc2c1	Apoferritin bind inconclusive, D2 PAM-2 52
O=C(O)Cn1ccnc1	none
CN(C)S(=O)(=O)N1CCCN(S(=O)(=O)N(C)C)CC1	D2 PAM-1 42.0
O=C(Nc1nnc(-c2cccs2)o1)c1cccc(C(F)(F)F)c1	none
Cc1cc(N/N=C/c2ccccc2O)nc(-c2ccccc2O)n1	none
O=C(CSCc1c(Cl)cccc1Cl)NN=C1CCCC1	Apoferritin bind inconclusive
CCOc1ccc(CNc2ccc(N3CCN(Cc4ccccc4)CC3)cc2)cc1	D2 antagonist 59.0
CC(=C/c1ccc(C(C)C)cc1)/C=N/NC(=O)c1ccncc1	D2 antagonist 36
Cc1cccc(C)c1NC(=O)CNC(=O)CN1C(=O)NC2(CCc3ccccc32)C1=O (configuration not stated)	D2 antagonist 33 (no result: Apoferritin bind)
Cc1cc2nc(C3CCCN(C(=S)Nc4ccccc4)C3)[nH]c2cc1C (configuration not stated)	D2 antagonist 31.0
COc1ccccc1C(=O)N/N=C/C(C)=C/c1ccccc1	D2 antagonist 75
O=C1CCC(=O)c2oc3ccccc3c2N1	none
CCCCCCn1c(N2CCC(C(N)=O)CC2)nc2c1c(=O)[nH]c(=O)n2C	none
CN(CCNC(=O)C1CCC(=O)N(Cc2cccc(F)c2)C1)CCc1ccccc1 (configuration not stated)	none
Cn1nc(C(F)(F)F)c(CN2CC(C)(C)C2=O)c1N1CCOCC1	none
CCC(c1nnnn1C1CCCC1)N1CCN(c2ccccc2)CC1 (configuration not stated)	D2 antagonist 52.1 (no result: D2 PAM-1)
CC(C)[C@H](NC(=O)OCc1ccccc1)C(=O)OCC(=O)N1C(C)CCCC1C (some centres not stated)	none (no result: D2 ag-2, D2 antagonist, Apoferritin bind, D2 PAM-1)
CCc1ccc(C(=O)N/N=C/c2ccc(Cl)cc2Cl)nc1	D2 antagonist 73 (no result: D2 ag-1, D2 PAM-2)
CCn1nnnc1SCC(=O)Nc1ccc(OC)cc1	none
Cc1ccc(C)c(OCC(O)CN2CCc3ccccc3C2)c1C (configuration not stated)	none
COc1cc(C(O)c2nc(-c3cccc4cccnc34)cs2)ccc1F (configuration not stated)	none (no result: D2 ag-2, D2 antagonist, Apoferritin bind, D2 PAM-1)
CCOc1ccc(N(CC(=O)NCCOc2ccc(C)cc2)S(=O)(=O)c2ccccc2)cc1	none
OC1(c2ccc(F)cc2)CCN(Cc2ccccc2)C1 (configuration not stated)	none
CC(C)c1ccc(NC2CCCN(C(=O)CCc3cnn(C)c3)C2)cc1 (configuration not stated)	none
Oc1cccc(Nc2ncnc3ccccc23)c1	D2 antagonist 51.0
CC(C)CCC(CCN1CCCC1)c1ccc2c(c1)OCO2 (configuration not stated)	none
O=C(NC1CC2CCC(C1)N2Cc1ccccc1)c1cccc(F)c1 (configuration not stated)	D2 antagonist 71.5
COc1ccc(CNc2nc(NCc3ccc(OC)cc3)c3ncn(C(C)C)c3n2)cc1	none (no result: D2 ag-1, D2 ag-2, D2 antagonist, D2 PAM-1, D2 PAM-2)
Cc1nc(SCC(=O)Nc2ccc(F)cc2)c(C#N)c(C)c1CC(=O)c1ccc(Br)cc1	D2 antagonist 44.1
CCOC(=O)N1CCN(C(=O)CN2C(=O)NC(C)(c3ccc4ccccc4c3)C2=O)CC1 (configuration not stated)	none (no result: Apoferritin bind)
O=C(Nc1nc2ccccc2s1)c1ccc([N+](=O)[O-])o1	none
